Assay outcomes (PubChem)
This is a sample that favours compounds with a hit; in the whole collection about 6% have one here.
VDR inhibitor: vitamin D3 receptor (human) inhibition. P11473. VDR-SRC2-3 peptide fluorescence polarization, 2 h. 0.93% of 400,000 active. Potency, µM, usual class: inhibitors
Target sequence (P11473 whole entry, looked up): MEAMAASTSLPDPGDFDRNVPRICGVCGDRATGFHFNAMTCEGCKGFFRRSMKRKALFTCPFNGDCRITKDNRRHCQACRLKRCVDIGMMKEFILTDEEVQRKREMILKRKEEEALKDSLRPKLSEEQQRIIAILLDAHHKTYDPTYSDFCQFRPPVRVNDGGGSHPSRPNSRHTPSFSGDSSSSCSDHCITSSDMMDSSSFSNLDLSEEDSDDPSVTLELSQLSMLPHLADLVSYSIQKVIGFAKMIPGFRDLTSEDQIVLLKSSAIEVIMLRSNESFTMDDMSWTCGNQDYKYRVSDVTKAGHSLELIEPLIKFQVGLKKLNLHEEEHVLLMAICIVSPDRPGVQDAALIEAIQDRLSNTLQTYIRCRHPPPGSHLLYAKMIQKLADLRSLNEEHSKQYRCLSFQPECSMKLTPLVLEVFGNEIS
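Two reagent solutions held at 4 deg C in the dark were dispensed, compounds pinned at 23 nl, and the mixture incubated 2 h at room temperature. Read-out: fluorescence polarization of VDR–SRC2-3 peptide binding.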
Sfp inh: blocks B. subtilis Sfp PPTase activity; Q9F4F7; Biochemical Sfp PPTase activity, qHTS; Potency, µM, usual class: inhibitors; 3.5% of 310,000 active; AID 1490;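 note: the enzyme is Sfp with the accession as filed and its product quenches rhodamine fluorescence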
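Buffer: 50 mM Hepes-Na pH 7.6, 10 mM MgCl2, 0.01% Nonidet P-40, 0.01% BSA. Enzyme 15 nM, pre-exposed to compound 15 min; substrates then added and fluorescence change tracked over 30 min.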
Tau fluor cs: counter-screen for tau fibril formation inhibitors | tau K18 P301L Alexa594 fluorescence, heparin fibrillization | Potency, µM (titrated, usually from 57.7 µM) | 0.93% of 280,000 active | AID 1463; note: nearly all actives have a fitted effect of over 55% in size
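Human K18 P301L tau (15 uM unlabeled plus 0.24 uM Alexa 594-labeled, final) in 100 mM sodium acetate pH 7 was mixed with compound and 20 uM heparin and incubated 6 hr at 37 C.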
Tau FP inhib: inhibitors of human tau fibril formation | K18 P301L tau heparin fibrillization, Alexa594 FP, 6 h | Potency, µM (series often up to 57.7 µM), usual class: inhibitors | 0.39% of 280,000 active; note: nearly all actives have a fitted effect of over 55% in size
Target sequence (P10636 561-689 P618L limits assumed): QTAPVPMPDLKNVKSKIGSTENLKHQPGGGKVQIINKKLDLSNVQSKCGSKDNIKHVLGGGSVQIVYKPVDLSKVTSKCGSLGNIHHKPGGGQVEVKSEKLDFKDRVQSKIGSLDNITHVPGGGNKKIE
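Read-out: fluorescence polarization of Alexa 594-labeled tau (0.24 uM), 555 nm excitation, 632 nm emission. Mixtures held 15 uM unlabeled K18 P301L, compound and 20 uM heparin, pH 7 acetate buffer, incubated 6 hr at 37 C.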
Tau fibril ThT: tau fibrillization inhibition (ThT binding). recombinant tau K18 P301L, heparin-induced fibrillization, ThT fluorescence. Potency, µM (top dose mostly 57.4 µM), usual class: inhibitors. 2.1% of 270,000 active; note: nearly all actives have a fitted effect of over 55% in size
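Fibril formation assay: tau K18 P301L at 15 uM with trace Alexa 594 label, heparin inducer 20 uM, pH 7 sodium acetate buffer, 37 C for 6 hr; endpoint ThT signal.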
PLK1 PBD block: inhibitors of human PLK1 polo-box domain binding | Plk1 PBD binding of FITC phosphopeptide, fluorescence polarization | Potency, µM, actives largely listed as inhibitors | 2.8% of 360,000 active; note: series mostly up to about 57 µM; nearly all actives have a fitted effect of over 65% in size
Hits are given with their value; n = inactive; u = inconclusive; x = not tested or not shown; [ ] = remark or other dose. Calls come from the whole dose curve; as a rule, active = well fitted curve in the direction sought with a large enough effect; inconclusive = small, poorly fitted or top-dose-only effect, or another doubt; inactive = no such curve, though single readings can be large; an effect the other way counts as inactive or inconclusive.

SMILES	VDR inhibitor	Sfp inh	Tau fluor cs	Tau FP inhib	Tau fibril ThT	PLK1 PBD block
O=C1NC(=S)SC1=Cc1ccccn1	x	x	x	x	x	n
S=c1[nH]nc(COc2ccccc2)n1/N=C/c1ccc(Cl)c(Cl)c1	n	56µM	x	x	x	17µM
Cc1cc(N2CCCCC2)nc2ccc(NC(=O)/C=C/c3ccccc3OC(C)C)cc12	n	x	7.1µM[quencher]	n	u	x
COc1cccc(C(=O)NC(=S)Nc2ccc(N3CCCC3)cc2)c1	n	n	u	n	11µM	n
CN(C)c1ccc(-c2cc(NC=O)c3ncc(-c4ccc(F)c(Cl)c4)n3c2)cc1	x	x	x	x	x	n
NC(=O)CN1C(=O)C(=O)N(Cc2cccc(C(F)(F)F)c2)C1=O	n	n	x	x	x	n
CNC(=O)[C@H](C)[C@H]1C[C@]1(C)[C@H](NC(=O)OCc1ccccc1)c1ccccc1	x	n	n	n	n	x
COc1ccc(N2CC(NC(=O)c3ccc(S(=O)(=O)N4CCCCC4)cc3)CC2=O)cc1 (stereo not given)	n	x	n	n	n	x
CC(C)NC(=O)C(=O)c1cn(C)c2ccccc12	n	n	n	n	n	n
Cc1cc(C)c2cc(CN(CCN3CCCC3)C(=O)Nc3ccc(F)cc3)c(=O)[nH]c2c1	n	n	n	u	u	n
O=C(NCSc1ccncn1)c1ccccc1	n	20µM	n	n	n	u
Cc1cc(C=C2C(=O)c3ccccc3C2=O)c(C)n1-c1cccc(C(=O)O)c1	n	n	n	n	16µM	n
O=C(c1ccc(Cl)cc1)[C@@H]1[C@@H]2C(=O)N(c3cccc4ccccc34)C(=O)[C@@H]2C2c3ccccc3C=NN21 (stereo not given in full)	n	n	n	n	u	23.8µM
Cc1ccccc1Oc1nc2ccccn2c(=O)c1/C=C(\C#N)C(=O)Nc1c(C)n(C)n(-c2ccccc2)c1=O	u	n	n	n	n	n
Cc1ccc(C)n1Cc1ccc(C(=O)O)cc1	n	u	n	u	u	2.99µM
COc1ccc(C(=O)Nc2ccc(S(=O)(=O)NC(C)=O)cc2)cc1[N+](=O)[O-]	n	n	n	n	n	n
Cc1cc(N2O[C@]34C=C[C@]25C[C@@H](O)CC[C@]5(C)C3CC[C@]2(C)[C@@H]([C@H](C)/C=C/[C@H](C)C(C)C)CC[C@H]24)no1 (stereo not given in full)	u	x	x	x	x	23.8µM
S=c1[nH]c2ccccc2n1Cc1ccccc1	u	14µM	x	x	x	8.4µM
Cc1cc(-c2ccccc2)nc(N/N=C/c2ccc([N+](=O)[O-])cc2)n1	n	n	u	n	7.1µM	n
CN(C)c1ncnc2ccc(-c3ccccc3C(F)(F)F)cc12	u	n	x	x	x	x
COc1cc(/C=N/Nc2nc3ccccc3s2)cc([N+](=O)[O-])c1O	n	u	14µM[quencher]	n	1.8µM	n
CCOC(=O)C1CSc2[nH]c(=O)sc2C1c1ccccc1 (stereo not given)	n	40µM	n	n	n	n
O=c1[nH]nc(N/N=C/c2ccc(Cl)cc2Cl)c(=O)[nH]1	u	56µM	n	n	n	24µM
O=C1C2C3C=CC(C3)C2C(=O)N1/N=C/c1cc(Br)cc([N+](=O)[O-])c1O (stereo not given)	n	n	n	n	7.9µM	n
Cc1cc(NS(=O)(=O)c2ccc(NC(=O)CSc3nc4sc(C(=O)O)c(C)c4c(=O)[nH]3)cc2)no1	n	n	n	n	n	27µM
SMILES	VDR inhibitor	Sfp inh	Tau fluor cs	Tau FP inhib	Tau fibril ThT	PLK1 PBD block
COCOc1cc(OC)ccc1C(=O)/C=C/c1ccc2c(c1)OCO2	x	n	u	u	u	x
CCC(C)(C)NC(=O)c1cccc(NC(=O)C(C)C)c1	n	n	n	n	n	21µM
Cc1ccc(S(=O)(=O)N[C@H](C(=O)NCC2CCC(C(=O)O)CC2)C(C)C)cc1 (stereo not given in full)	n	n	x	x	x	n
O=c1c(-c2cccs2)nc2cnc(Oc3cccc(Cl)c3)nc2n1C[C@H]1CCCO1	n	n	x	x	x	x
CCOc1ccc2nc(NC(=O)c3ccco3)sc2c1	n	n	x	x	x	n
CC(C)=CCC1=C(O)c2ccccc2C(=O)C1=O	25µM	n	u	u	28µM	x
Cc1cccc(-n2cnc(C(=O)O)c2)n1	n	56.2µM	n	n	n	n
Cc1cc2oc(C(=O)Nc3ccc(S(=O)(=O)N4CCC(C)CC4)cc3)cc(=O)c2cc1C	n	x	n	n	n	x
CSc1nc(N)c2ncn([C@H]3O[C@H](COP(=O)(O)OP(=O)(O)OP(=O)(O)O)[C@@H](O)[C@@H]3O)c2n1	n	n	n	n	n	x
COc1ccc(OC)c(NC(=O)Cn2cc(C(=O)c3cccs3)c3ccccc32)c1	n	x	u	u	n	x
Cc1cccc(NC(=O)Cc2coc3ccc4ccccc4c23)n1	n	56.2µM	n	n	n	n
CC1CCc2c(sc3ncnc(SCC(=O)N(C)C4CCS(=O)(=O)C4)c23)C1 (stereo not given)	n	x	x	x	x	27µM
C/C(Cc1ccccc1)=N\NC(=O)c1ccccn1	n	50µM	x	x	x	n
COC(=O)c1ccc(NC(=O)CCS(=O)(=O)c2ccc3c(c2)NC(=O)C(C)S3)cc1 (stereo not given)	u	n	x	x	x	5.97µM
O=C(CSc1ccc(-c2cccnc2)nn1)Nc1ccccc1C(F)(F)F	n	n	x	x	x	n
CCn1c(SCC(=O)c2ccc(Cl)cc2)nnc1-c1ccoc1C	u	n	n	u	u	n
O=C1OCCC1Sc1nnc(-c2ccc3c(c2)OCO3)o1 (stereo not given)	n	n	n	n	n	n
CC1=NN(c2ccccc2)C(=O)C1C(=S)SC1CC(=O)NC1=O (stereo not given)	x	x	x	x	x	11µM
O=C(COc1cccc2ccccc12)N/N=C/C=C/c1ccccc1	n	n	n	u	u	n
Cc1ccc(C(=O)C(NC(=O)c2ccco2)Nc2sc3c(c2C(N)=O)CCCC3)cc1 (stereo not given)	x	79.4µM	u	n	28.2µM	x
Cc1ccc(OC(C)C(=O)Nc2ccccc2C(=O)NCc2cccnc2)cc1C (stereo not given)	n	n	x	x	x	n
O=[N+]([O-])c1cc(C(F)(F)F)ccc1Sc1nccn1Cc1ccccc1	u	n	n	n	n	n
O=C(NCc1ccccc1)C(c1ccccc1)n1c(-c2ccccn2)nc2ccccc21 (stereo not given)	x	x	x	x	x	n
O=C(NCc1ccco1)c1cc2cc(Br)ccc2o1	89µM	20µM	x	x	x	11µM
Cc1ccc(-c2nc3ncccn3c2Nc2ccc3c(c2)OCO3)o1	n	n	u	n	u	n
